# PubChem BioAssay AID652048 (National Center for Advancing Translational Sciences (NCATS), 2013)
# Values joined by “and” are separate entries in the source; they are usually repeats but may differ in a detail not shown here. Equal values may be shown once. The whole screen tested about 410,000 compounds, of which about 2,400 (0.59%) were called active. Rule as the data show it: active = max activation above about 30%; inactive = the rest. Many of the other results were omitted from the sample, so actives are more common in it than they were. Where a structure was tested more than once in an assay, its records may differ in their call.
# Target: D(3) dopamine receptor (Homo sapiens) (UniProt P35462)
# Sequence (P35462 whole entry, looked up): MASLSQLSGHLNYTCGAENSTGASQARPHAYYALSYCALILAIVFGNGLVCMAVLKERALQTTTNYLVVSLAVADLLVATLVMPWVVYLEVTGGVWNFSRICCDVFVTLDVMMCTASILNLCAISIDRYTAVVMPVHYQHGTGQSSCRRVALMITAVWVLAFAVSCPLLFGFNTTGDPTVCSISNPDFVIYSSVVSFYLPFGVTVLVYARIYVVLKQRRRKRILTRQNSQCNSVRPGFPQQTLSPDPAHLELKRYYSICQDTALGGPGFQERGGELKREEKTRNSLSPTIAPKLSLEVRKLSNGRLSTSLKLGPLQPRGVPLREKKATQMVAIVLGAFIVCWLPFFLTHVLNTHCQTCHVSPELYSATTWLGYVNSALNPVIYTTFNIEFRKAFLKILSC
# Test: qHTS of D3 Dopamine Receptor Agonist: qHTS; also: 0% is about no effect
# Details: D3R DiscoveRx beta-arrestin cells, luminescence, 90 min; stronger effect = higher value
# Outline: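 Agonist-mode cell screen: cells plated at 1500/well and incubated overnight at 37 °C, then exposed to library compounds for 90 min at 37 °C. Detection reagent was added for 30–60 min at room temperature, and luminescence was read.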
row,SMILES,max activation
1,CCc1ccccc1NC(=O)CN(C)S(=O)(=O)c1ccc2c(c1)c(=O)n(C)c(=O)n2C,-4.93% (inactive)
2,CCn1c(CNC(=O)c2cc(OC)c(OC)c(OC)c2)cc2cc(C)ccc21,30.2% (active)
3,CCC(=O)Nc1ccc2c(c1)nc(CCN1CCN(c3ccccn3)CC1)n2C,38.1% (active)
4,Cc1ccc(NC(=O)c2nc(S(=O)(=O)Cc3cccc(C)c3)ncc2Cl)cc1,-23.7% (inactive)
5,COc1ccc(-c2csc(-c3c(N)c(C(=O)c4ccc(OC)c(OC)c4)n4ccccc34)n2)cc1,4.7% (inactive)
6,FCOC(C(F)(F)F)C(F)(F)F,9.08% (inactive)
7,COc1ccc(NC(=O)c2sc3nc(-c4cc5cccc(OC)c5oc4=O)[nH]c(=O)c3c2C)cc1,-8.2% (inactive)
8,CC(=O)Oc1ccccc1C(=O)Nc1ncc([N+](=O)[O-])s1,6.84% (inactive)
9,COc1cccc(N2CCN(C(=O)CCCCCn3c(=O)[nH]c4ccccc4c3=O)CC2)c1,-3.38% (inactive)
10,COc1ccccc1CNCc1ccc(C(=O)O)s1,6.32% (inactive)
11,Cc1cc(C)c(-c2n[nH]c3c2C(c2ccccc2F)N(CCO)C3=O)c(O)c1 (stereo unspecified),-0.594% (inactive)
12,CSc1ncnc2c1ncn2CC(=O)C1CCC2C3CCC4=CC(=O)CCC4(C)C3CCC12C (stereo unspecified),53.2% (active)
13,C=CCOc1c2ccc(C(=O)N(CC)c3ccc(OC)cc3)cc2nn1C,36.4% (active)
14,CCc1ccc(CN(Cc2ccco2)C(=O)c2ccccc2Cl)cc1,-16.7% (inactive)
15,Cc1ccc(N(Cc2ccc(C(=O)Nc3ccccc3C(=O)NCc3ccco3)cc2)S(C)(=O)=O)cc1C,33.8% (active)
16,Cc1cccc(NC(=O)Cn2c(=O)n(CCC(C)C)c(=O)c3cccnc32)c1,-14.3% (inactive)
17,COc1cc(Nc2nc(-c3ccc(OC)c(OC)c3)nc3ccccc23)cc(OC)c1,-6.69% (inactive)
18,CNC(=O)c1[nH]cnc1C(=O)N[C@@H](CC(C)C)C(=O)OCc1ccccc1,15.1% (inactive)
19,COc1ccc(-c2nc3cnccn3c2NC2CCCCC2)cc1-c1cccc(Cl)c1,7.25% (inactive) and 47.9% (active)
20,NC(=O)C(=O)N/N=C/c1ccc([N+](=O)[O-])o1,-13.9% (inactive)
21,Cc1noc(C)c1C(=O)NCCc1ccc(S(N)(=O)=O)cc1,4.23% (inactive)
22,CCOc1ccc(-c2cc3c(=O)n(CC(=O)NCc4ccc(OC)cc4)ccn3n2)cc1,-2.91% (inactive)

row,SMILES,max activation
1,COc1cc(-c2c(-c3ccc4c(c3)OCO4)noc2C)ccc1F,-40.8% (inactive)
2,O=C(c1ccco1)N1CCN(Cc2cccc(C(F)(F)F)c2)CC1,8.47% (inactive)
3,Cc1ccc(-c2nnc(CN3CCN(C)CC3)o2)cc1,-9.28% (inactive)
4,Cc1noc(C)c1C(=O)NC(C)c1ccc2c(c1)OCO2 (stereo unspecified),17.7% (inactive)
5,COc1cccc(OC)c1OCCN1CCN(C(=O)c2ccco2)CC1,73.2% (active)
6,COc1cccc(CNC(=O)CCc2nc(-c3ccc(C)cc3)no2)c1,-0.491% (inactive)
7,Cc1ccnc(SCCn2c(Br)nc3c2c(=O)[nH]c(=O)n3C)n1,5.98% (inactive)
8,Cc1ccc(CSc2nc3cccnc3n2Cc2ccc(C(=O)NC3CC3)cc2)cc1,2.04% (inactive)
9,CCOc1cccc2sc(N3CCN(C(=O)C4CC4)CC3)nc12,-4.91% (inactive)
10,Cc1c(CC(=O)N2CCN(C(=O)C3COc4ccccc4O3)CC2)c(=O)oc2c(O)c(O)ccc12 (stereo unspecified),40.6% (active)
11,CC(=O)N1CCN(c2ccccc2NC(=S)NC(=O)c2cc3ccccc3o2)CC1,-3.88% (inactive)
12,Cc1ccc(NS(=O)(=O)c2ccc3c(c2)CC(=O)N3)cc1Cl,-10.2% (inactive)
13,CC1CCCCN1CC(=O)N1CCCc2c1c(=O)oc1ccc(OCc3ccccc3)cc21 (stereo unspecified),-16.2% (inactive)
14,CCC(C)c1ccc(O)c(/C=N/O)c1 (stereo unspecified),-1.03% (inactive)
15,COc1cccc2cc(-c3nc(Cl)c4c5c(sc4n3)CC(C)CC5)c(=O)oc12 (stereo unspecified),8.91% (inactive)
16,CCc1nc2c(cnn2-c2ccc(C)cc2)c(=O)n1-c1ccc(C)cc1,0.0293% (inactive)
17,COc1cc(C(=O)NCC(=O)N2CC=C(c3ccccc3)CC2)cc(OC)c1OC,-3.75% (inactive)
18,CCc1ccc(S(=O)(=O)Nc2cc3c(cc2N2CCCCC2)n(C)c(=O)c(=O)n3C)cc1,33.6% (active)
19,CC(C)(C)OC(=O)N1CCN(C(=O)c2[nH]c(C(F)(F)F)nc2-c2ccccc2)CC1,-1.11% (inactive)
20,Cc1ccc(NC(=O)c2oc3ccc(S(=O)(=O)N4CCCCC4)cc3c2C)cc1Cl,-12.7% (inactive)
21,CCOC(=O)Cn1c(=O)n(-c2ccccc2OC)c2nc(-c3cccc(F)c3)nc(C(N)=O)c21,4.17% (inactive)
22,COc1ccc(CNC(=O)C(C)NCc2ccccc2Cl)cc1 (stereo unspecified),-7.27% (inactive)

row,SMILES,max activation
1,O=C(COC(=O)c1cc(=O)[nH]c2ccccc12)Nc1nc(-c2cccc(Br)c2)cs1,38.6% (active)
2,CC(C)=CCc1c(O)c(CC=C(C)C)c2occ(-c3ccc(O)cc3)c(=O)c2c1O,84.1% (active)
3,COc1ccc(C2(C#N)CCC(C(=O)O)CC2)cc1OC1CCCC1 (stereo unspecified),-0.732% (inactive)
4,CCCOc1ccc(NC(=O)CC2C(=O)N(c3ccccc3)C(=O)N2Cc2ccco2)cc1 (stereo unspecified),8.76% (inactive)
5,CCOc1ccc(NS(=O)(=O)c2ccc(N)cc2)nn1,-7.97% (inactive)
6,COc1cc(OC)cc(C(=O)NCC(=O)N2CCCCCCC2)c1,-0.951% (inactive)
7,Cc1c(OC(C)C(=O)NCC2CCC(C(=O)O)CC2)ccc2c1oc(=O)c1ccccc12 (stereo unspecified),-0.808% (inactive)
8,Cc1ccc(C(=O)OCC(=O)NC2CCCCCCC2)cc1C,1.29% (inactive)
9,COc1ccc(NC(=O)CSc2nc3ncccc3[nH]2)c(OC)c1,-5.62% (inactive)
10,CC(C)CCNC(=O)c1cccnc1Sc1ccccc1,-0.291% (inactive)
11,CCOc1ccc(NC(=O)CN2CCN(CC(=O)Nc3ccc(OC)cc3)CC2)cc1,10.4% (inactive) and 34.5% (active)
12,CSc1ccc(/C=N\NC(=O)COc2ccc(Cl)cc2Br)cc1,32.8% (active)
13,O=C1c2ccccc2S(=O)(=O)N1Cc1c(F)cccc1Cl,-0.264% (inactive)
14,CCOC(=O)c1[nH]cnc1C(=O)Nc1ccccc1C,4.49% (inactive)
15,CCC(=O)N1c2ccccc2CC1C(=O)N1CCN(c2ccccc2)CC1 (stereo unspecified),0.179% (inactive)
16,CCOc1ccc(S(=O)(=O)N(CC(=O)NCCSCc2ccc(C)cc2)c2ccccc2)cc1,1.63% (inactive)
17,Cc1ccccc1Nc1nn2c(=O)c3ccc(C(=O)NCCc4ccc(Cl)cc4)cc3nc2s1,4.22% (inactive)
18,COc1ccc(CCn2ccc(O)c(Cc3ccc(Cl)cc3Cl)c2=O)cc1OC,-10.8% (inactive)
19,Cc1ccc(-c2ncc(Cl)cc2-c2ccc(S(C)(=O)=O)cc2)cn1,3.29% (inactive)
20,COc1ccc(OC)c(-c2csc(-c3c(N)c(C(=O)c4ccccc4)n4ccccc34)n2)c1,-12% (inactive)
21,O=C1NS(=O)(=O)c2ccccc21,0.55% (inactive)
22,O=S(O)CNc1ccc(S(=O)(=O)c2ccc(NCS(=O)O)cc2)cc1,-10.5% (inactive)

row,SMILES,max activation
1,COC(=O)c1c(NC(=O)CCCOc2ccccc2)sc2c1CCC(C)C2 (stereo unspecified),4.8% (inactive)
2,O=CN1CCN(C(=O)c2ccc(Br)o2)CC1,-4.54% (inactive)
3,COc1cc2ccccc2cc1C(=O)Nc1cccc(-c2nc3ccccc3o2)c1,9.76% (inactive)
4,COc1ccc(C)cc1Nc1nc2ccccc2c2nnc(C)n12,8.25% (inactive)
5,CO[C@H]1[C@@H](O)[C@H](N)[C@@H](O[C@H]2O[C@H]([C@H](C)N)CC[C@H]2N)[C@H](O)[C@@H]1N(C)C(=O)CN,4.34% (inactive)
6,CCCCN(CC)CCCNC(=O)c1nn(C)c2c1CSc1ccccc1-2,3.9% (inactive)
7,CCCn1c(NCc2ccc(N(CC)CC)cc2)nc2ccccc21,-7.25% (inactive)
8,Cc1ccc(CNC(=O)C2CCCN2C(=O)NCc2ccccc2)cc1 (stereo unspecified),4.63% (inactive)
9,CN(CC(=O)Nc1ccccc1F)S(=O)(=O)c1ccc2c(c1)c(=O)n(C)c(=O)n2C,47.6% (active)
10,CCC(Cc1ccccc1)NS(=O)(=O)c1ccc2c(c1)NC(=O)CS2 (stereo unspecified),34.1% (active)
11,Oc1ccc(Cl)c2c1CCC2,-6.75% (inactive)
12,CC(C)Oc1ccc(CNC(=O)C2CCN(c3nc4ccccc4n(C)c3=O)CC2)cc1,-5.52% (inactive)
13,COc1ccccc1NC(=O)c1oc2ccccc2c1NC(=O)C(C)C,2.74% (inactive)
14,COC(=O)c1c(NC(=O)c2cc(=O)c3c(C)cc(C)cc3o2)sc2c1CCCC2,4.95% (inactive)
15,COC(=O)c1ccc(OC(=O)c2nn(C)cc2Cl)c(OC)c1,1.35% (inactive)
16,Cc1onc(-c2ccc(F)cc2F)c1C(=O)Nc1cccc(C(F)(F)F)c1,-14.1% (inactive)
17,CC(C(=O)O)c1ccc(C2CCCCC2)c2ccccc12 (stereo unspecified),4% (inactive)
18,Cc1ccccc1NC(=O)c1c(NC(=O)c2ccccc2F)sc2c1CCC(C)C2 (stereo unspecified),4.23% (inactive)
19,CC(=O)Nc1ccc(C(=O)CSc2nnc(Cc3ccccc3)o2)cc1,46.1% (active)
20,COc1ccc(S(=O)(=O)NCCSc2nnnn2-c2ccccc2)cc1,-5.06% (inactive)
